The record followed here is ChEMBL document CHEMBL4513216, “Probing the Open Global Health Chemical Diversity Library for Multistage-Active Starting Points for Next-Generation Antimalarials” (ACS Infect Dis, 2020).

Among all 68,000 compounds or so, about 2,700 (4%) showed an effect of 50% or more. Shown is part of a subset that was picked to be rich in strong results.

The test system of this experiment is Plasmodium berghei. Nature of the experiment: Screen against P. berghei liver stage (PbLuc), transformed with Luciferase, at 2uM. Format: functional, HepG2. The note with it: tested at 2 uM.
In the case of `CC(C)c1nc(C2CCCN(C(=O)CCCn3cncn3)C2)no1` (stereo unspecified), the INHIBITION is recorded as -45.72%.

Take `N[C@H]1CN(C(=O)c2ccc(Cl)cc2F)C[C@@H]1C1CC1`: the INHIBITION is on record as 19.54%.

Turning to `COc1cc(S(=O)(=O)N2CCc3ccc(Cl)cc32)cc(C(=O)O)c1OC`, the INHIBITION is recorded as 6.3%.

As for `Cc1nnc(NC(=O)NCc2ccc(OC3CCCC3)nc2)s1`, the INHIBITION was 12.74%.

On to `Cc1nc(C)c(CC(=O)N2C[C@@H](C(=O)O)[C@H](c3ccccc3C)C2)s1`, for which the INHIBITION is on record as -57.67%.

As to `NC(=O)CN1CCCN(C(=O)Cc2ccc(Br)cc2)CC1`, the INHIBITION was 11.24%.

Take `N#Cc1cccc(CN2CC3(CCCCN3c3cncnc3)CC2=O)c1` (stereo unspecified): the INHIBITION stood at -29.69%.

As to `CCOCC(=O)NCCC(O)c1ccoc1` (stereo unspecified), the INHIBITION was 1.3%.

Consider `OCC1(NCc2cccc(-n3cccn3)c2)CCOCC1`, for which the INHIBITION is on record as -2.38%.

Consider `Cc1cccc(CNC[C@H]2Cn3ccnc3CO2)n1`, for which the INHIBITION worked out at 9.42%.

For `COCCC(=O)N1CCC(NC(=O)c2cscc2C)CC1`, the INHIBITION is given as 16.72%.

For the molecule `Cc1ccc(C(=O)Oc2cc(=O)n3cccc(C)c3n2)cc1`, the INHIBITION is given as -38.95%.

`CC(NC(=O)c1cc(-c2cccc(Cl)c2)no1)C(=O)N(C)C` (stereo unspecified): the INHIBITION is recorded as 50.59%.

For the molecule `CN(C)C[C@@H]1OC[C@H]2CN(Cc3ccoc3)CC[C@H]21`, the INHIBITION was 0.13%.

Take `CS(=O)(=O)Nc1cccc(C(=O)Nc2ccc3c(c2)C(=O)NC3)c1`: the INHIBITION came out at -7.99%.

In the case of `CC(C)c1nn(C)c(Cl)c1CNC1CCOc2ccccc21` (stereo unspecified), the INHIBITION was found to be -14.17%.

`CC(C(=O)NCc1ccc(N2CCNC(=O)C2)cc1)c1cccs1` (stereo unspecified): the INHIBITION is reported as -25.44%.

Take `c1cncc(C2COC3(CCN(Cc4ccsc4)CC3)C2)c1` (stereo unspecified): the INHIBITION is recorded as 32.85%.

Take `COc1ccc(OCc2cc(C(=O)N3CCOCC3)n[nH]2)c(Cl)c1`: the INHIBITION was 15.05%.

Consider `CN1CCC(N(C)CCC(=O)N2CCC(OCc3ccccc3)CC2)C1` (stereo unspecified), for which the INHIBITION is -83.25%.

`Cc1cc2c(=O)n3c(nc2s1)CCN(C(=O)c1cn(C)nc1C)CC3`: the INHIBITION is recorded as 66.16%.

Regarding `N#Cc1cccc(CS(=O)(=O)NC(Cc2ccccc2)C(N)=O)c1` (stereo unspecified), the INHIBITION came out at 18.29%.

With `CS(=O)(=O)NCc1ncn2c1CN(CCN1CCCC1)CCC2`, the INHIBITION was 10.64%.

As for `COc1cc(C(=O)NC(C)C)nc2c(C)cc(F)cc12`, the INHIBITION came to 35.91%.

Consider `CC(C)Cc1cc(NC(=O)c2n[nH]c3ccccc23)n(C)n1`, for which the INHIBITION was 64.16%.

In the case of `COc1ccc(CN2CCO[C@H]3[C@H](OCc4ccncc4)CC[C@@H]32)cc1`, the INHIBITION is recorded as -3.18%.

With `c1ccc(Cc2nc(CNC3CCOC4(CCOCC4)C3)no2)cc1` (stereo unspecified), the INHIBITION is 1.06%.

For the molecule `Cc1cccc(CN2C[C@@H]3CN(C(=O)C4CC=CC4)C[C@@H]3C2=O)n1`, the INHIBITION worked out at 54.01%.

Consider `O=C(N1CCCC1)N1C[C@H]2CCC[C@@]2(COCc2ccccn2)C1`, for which the INHIBITION came to 5.44%.

Turning to `COc1ccc(N2CCC(NC(=O)c3ccc(C#N)cc3)CC2)cc1`, the INHIBITION is given as 45.62%.

With `NC(=O)c1cccc(CN2CCc3c(ncn3C3CC3)C2)c1`, the INHIBITION is listed as 11.95%.

Turning to `O=C(CCc1cccc(Cl)c1)NS(=O)(=O)Cc1ccon1`, the INHIBITION was 41.05%.

On to `Cc1noc(C(C)N2CCN(CC(=O)N3CCCC3)CC2)n1` (stereo unspecified), for which the INHIBITION is -14.01%.

Consider `CCCc1nc(C)cc(N2Cc3cnn(CCO)c3C2)n1`, for which the INHIBITION was -18.52%.

As to `Cc1cnn(C2CCCN(C(=O)c3ccc(-n4cnnn4)cc3)C2)c1` (stereo unspecified), the INHIBITION is given as 15.4%.

Consider `Cc1ccc(CN2CC[C@@H](NC(=O)c3cccnc3)[C@H](O)C2)s1`, for which the INHIBITION was determined as -38.78%.

`CCOC(=O)Cc1csc(NC(=O)c2cc(=O)c(OC)c[nH]2)n1`: the INHIBITION stood at -5.51%.

Take `COC(=O)c1cccn1C1CCN(CCN2C(=O)CCC2=O)CC1`: the INHIBITION is 31.46%.

`COCCN(Cc1nccs1)C(=O)c1cc(-c2ccc(C)o2)n[nH]1`: the INHIBITION was found to be 52.98%.

Turning to `COCCN(Cc1nc2c(cnn2C)c(=O)[nH]1)C(C)COC` (stereo unspecified), the INHIBITION came out at 20.57%.

In the case of `Cc1ccc(O)c(CNCC(C)c2nc3ccccc3o2)n1` (stereo unspecified), the INHIBITION is 35.36%.

With `COc1ccc(C[C@@H]2CC[C@H](CN(C)C3CCN(C)CC3)O2)cc1`, the INHIBITION was 68.08%.

Consider `CC(C)[C@@H]1CN(C(=O)C2(c3ccccc3)CCN(C)CC2)C[C@H]1C(=O)O`, for which the INHIBITION is recorded as 31.51%.

In the case of `CCC(=O)NCc1cc(Br)c(OC)c(OC)c1`, the INHIBITION is -11.19%.

With `CC(=O)NCCC1CCCCN1S(=O)(=O)c1cccc(F)c1` (stereo unspecified), the INHIBITION is 50.91%.

`O=C(Cc1cccc(F)c1)NCCNCc1cccc(O)c1`: the INHIBITION amounted to 57.33%.

Take `O=C1CN(c2ccc(CNC(=O)Nc3nccs3)cc2)CCN1`: the INHIBITION is 29.4%.

Take `COc1ccccc1CNC1(CCO)CCOCC1`: the INHIBITION is reported as 13.12%.

Take `Cc1ccc(CN2CCS(=O)(=O)C(C)(C)C2)cc1C`: the INHIBITION is on record as -38.39%.

With `C[C@@H]1CN(C(=O)c2ccc(Br)cc2F)CC(C(N)=O)O1` (stereo partly specified), the INHIBITION is 57.34%.

Regarding `Cc1ncsc1CCN(C)C(=O)C(c1cccnc1)N1CCOCC1` (stereo unspecified), the INHIBITION is -13.13%.

For `CCC(=O)N1CCC2(CC1)CNC(=O)c1cc(C)ccc1O2`, the INHIBITION is 61.99%.

As for `CSc1ccccc1NC(=O)C1CSc2ncc(C)c(=O)n2C1` (stereo unspecified), the INHIBITION is -35.92%.

Take `COCCN1C[C@@H]2CC[C@H]1CN(C(=O)CCc1c(C)nn(C)c1C)C2`: the INHIBITION is on record as -23.17%.

Take `CS(=O)(=O)N1CCN(c2cc(-n3cccc3)ncn2)CC1`: the INHIBITION is 19.08%.

Take `COCC(NC1CCSCC1)c1ccnn1C` (stereo unspecified): the INHIBITION worked out at 27.55%.

With `Cc1oncc1C(=O)N1CCc2ncnc(-c3cnn(C)c3)c2CC1`, the INHIBITION is 33.74%.

As to `COc1cccc(-c2cc(NCC(=O)O)nc3[nH]ccc23)n1`, the INHIBITION is listed as 74.44%.

For `Cn1cnc2c1CCN(Cc1csc(-c3ccccc3)n1)C2`, the INHIBITION was found to be 6.3%.

Turning to `COC(C)C(=O)NS(=O)(=O)c1cccc2cc(C)cnc12` (stereo unspecified), the INHIBITION is given as 73.31%.

For the molecule `Clc1cnccc1N1CCCOCC1`, the INHIBITION was -149.33%.

On to `COCCNC1(c2ccc(Cl)cc2)CCOCC1`, for which the INHIBITION is given as 60.9%.

As to `CC(C)c1cnc(CN(C)C2CCN(CCCc3cnn(C)c3)C2)o1` (stereo unspecified), the INHIBITION is given as 59.23%.

For the molecule `CC1CN(c2ncccc2C(=O)Nc2cccc3c2CCCC3)CCN1` (stereo unspecified), the INHIBITION is listed as 39.51%.

For the molecule `Cc1nc2c(c(N3CC=CC3)n1)CCN(c1ncccc1C(N)=O)CC2`, the INHIBITION is on record as -11.31%.

On to `CCn1cc(-n2cc3nc(N4CCOCC4)[nH]cc-3c2=O)cn1`, for which the INHIBITION was 37.89%.
